Records with an inconclusive call do not appear. Unmarked numbers belong to inactive results. The source made the active and inactive calls. Calls follow the shape of the dose curve; as a rule, active = well fitted inhibition curve with a large enough effect; inconclusive = small, poorly fitted or top-dose-only effect; inactive = flat fitted curve, though single readings scatter. *1 amine or outer side, *2 acyl side, *3 side chain or, on linkers, in order; H or OH if unused. Where a SMILES comes first, the peptide text is derived from it. Bridges are numbered along the chain shown (N, C = ends). [ ]: non-standard residue; d: D form. The star is where a group is joined. ξ: configuration not given here. X10 = NC1=NCCC(C(N[*:1])C(=O)[*:2])N1; ΔAla(3-NHCONH2) = NC(=O)NC=C(N)C(=O)O; ξβ3hOrn = NCCCC(N)CC(=O)*; Dap = NC[CH](N)C(=O)O

Experiment in all cases: Cytotoxic Profiling of Annotated Libraries Using Quantitative High-Throughput Screening (AID 1296008); also: nearly all actives have a fitted effect of over 60% in size
Common to all, as to conditions: Five cell lines viability, CellTiter-Glo ATP luminescence, 48-72 h; max response: active compounds read low

One assay relates to CRL-7250. Put shortly:
(§1)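 Cytotoxicity was measured as CellTiter-Glo ATP luminescence, read after 10 min at room temperature. Compound treatment of the cells lasted 48 or 72 hr at 37 degrees Celsius in a qHTS format.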

The test system of the next assay is HEK293. Put shortly: as §1
The next assay relates to HaCat. Put shortly: as §1
A further assay has as its system NIH3T3. Put shortly: as §1
% is scaled to controls: 0 for no effect and ±100 for the full control effect; potency is read from the fitted curve at half-maximal effect.

As for `c1ccc2c(c1)CCc1ccccc1N2`, the outcome in the assay on CRL-7250, in the assay with HEK293 and with NIH3T3 was inactive. Also, the max response in the assay with HaCat was -8.39%.
For the compound `COC(=O)c1ccc(NC(C)=O)cc1OC`, the max response was -0.178% in the assay with CRL-7250, -0.683% in the assay on HEK293, -9.21% in the assay with HaCat and -16.1% with NIH3T3.
With `O=C(CS(=O)Cc1ccco1)NC/C=C\COc1cc(CN2CCCCC2)ccn1` (configuration not stated), the max response is -3.38% with CRL-7250, 0.0112% in the assay on HEK293, -5.87% in the assay with HaCat and -2.51% in the assay on NIH3T3.
For `CC(=O)N[C@@H](CO)C(=O)N[C@@H](CC(=O)O)C(=O)N[C@@H](CCCCN)C(=O)N1CCC[C@H]1C(=O)O` (Ac-SDKP-OH), in that order: 3.47%, 0.0413%, -26.1% and -0.894%.
With `CC(C)C[C@@H]1[C@H](c2ccccc2)OC(=O)N1CCCN1CCCCCC1`, the max response was -2.82% in the assay on CRL-7250, -13.9% with HaCat and -3.61% with NIH3T3. Besides, the Potency with HEK293 is 23.7 µM (active).
On to `NC(=O)NS(=O)(=O)c1ccc(Cl)cc1`, for which, in the assay with CRL-7250, the result was inactive. For the same compound, the results for the max response with HEK293, with HaCat and with NIH3T3 were -19.3%, 0.84% and -2.72%, respectively.
Turning to `CCS(=O)(=O)c1ccc(OC)c(C(=O)OC)c1`, the max response is 0.361% with CRL-7250 and 4.82% in the assay with HaCat. In addition, the call in the assay with HEK293 and in the assay with NIH3T3 was inactive.
For `CC(C)CCCC(C)NCCC(C)C` (configuration not stated), the max response in the assay on CRL-7250 was -5.37%; with HEK293, -7.84%; in the assay with HaCat, 3.37%. In addition, in the assay with NIH3T3, the compound was called inactive.
On to `CN1CCN(N)CC1`, for which the max response in the assay with CRL-7250 was -18.2%; with HaCat, 1.4%. The result in the assay on HEK293 and in the assay with NIH3T3 was inactive.
As for `CC(C)(Oc1ccc(Cl)cc1)C(=O)OCCCOC(=O)C(C)(C)Oc1ccc(Cl)cc1`, the max response with CRL-7250 is -5.16%; in the assay with HEK293, -15.3%; with HaCat it was -1.93%; in the assay with NIH3T3 it was 1.4%.
Turning to `O=C(O)Cn1cnnn1`, the max response was -0.376% in the assay on CRL-7250, 1.64% in the assay on HaCat and -2.11% in the assay with NIH3T3. Moreover, the compound was called inactive in the assay with HEK293.
Turning to `Cc1sccc1Br`, the max response in the assay with CRL-7250 is -9.55%; in the assay with HEK293, -4.49%; in the assay with HaCat, 1.43%; in the assay on NIH3T3, -2.8%.
On to `Nc1ccc(C(=O)N2CC3CC(CN(Cc4ccccc4)C3)C2)cc1`, for which the figures for the max response in the assay with CRL-7250 and in the assay with HaCat were -9.41% and 3.27%, respectively. Also, the compound was called inactive with HEK293 and in the assay with NIH3T3.
In the case of `O=c1[nH]c(=O)n([C@H]2O[C@H](CO)[C@@H](O)[C@@H]2O)cc1/C=C\Br`, the max response is -8.24% in the assay with CRL-7250, 4.03% with HaCat and -0.191% in the assay on NIH3T3. In addition, the result in the assay on HEK293 was inactive.
Turning to `O=C(O)C1CCC1`, in the assay with CRL-7250, the outcome was inactive. Moreover, the max response in the assay on HEK293 is -2.16%; in the assay on HaCat, 1.71%; with NIH3T3, -4.19%.
Take `CC(=O)OC[C@H]1O[C@@H](OC(C)=O)[C@H](OC(C)=O)[C@@H]1OC(C)=O`: the values for the max response in the assay on CRL-7250, with HEK293 and with HaCat were -4.36%, 1.73% and 2.57%, respectively. The result in the assay on NIH3T3 was inactive.
For `C#Cc1ccc(-c2ccccc2F)cc1`, in that order: -10.3%, -8.83%, 3.65% and “inactive”.
Turning to `CCOC(=O)O[C@]1(C(=O)OCCl)CC[C@H]2[C@@H]3CCC4=CC(=O)C=C[C@]4(C)[C@H]3[C@@H](O)C[C@@]21C`, the result with CRL-7250, with HEK293 and in the assay with NIH3T3 was inactive. Besides, the max response in the assay with HaCat was -4.73%.
For `O=C(O)CCCC[C@@H]1SC[C@@H]2NC(=O)N[C@@H]21`, the compound was classed as inactive in the assay with CRL-7250. Besides, the max response is -6.79% in the assay with HEK293, 4.46% with HaCat and 1.46% with NIH3T3.
As to `Cc1cc(=O)oc2cc(O[C@@H]3SC[C@@H](O)[C@H](O)[C@H]3O)ccc12`, the max response is -1.48% with CRL-7250, -8.77% in the assay on HEK293 and 4.75% in the assay on HaCat. In the assay with NIH3T3, the outcome was inactive.
`C/C(=N\O)[C@@H](C)NCC(C)(C)CN[C@H](C)/C(C)=N/O`: in the assay on CRL-7250, the outcome was inactive. Further, the results for the max response in the assay with HEK293, in the assay with HaCat and in the assay on NIH3T3 were -22.3%, -13.6% and -0.119%, respectively.
Take `O=C1CC2(CCCC2)CC(=O)N1CCNCC1COc2ccccc2O1` (configuration not stated): the max response is -5.57% in the assay with CRL-7250, -0.105% in the assay with HaCat and -7.46% in the assay with NIH3T3. Besides, the result in the assay on HEK293 was inactive.
In the case of `NCCCC(N)CC(=O)NCC1NC(=O)C(CO)NC(=O)C(N)CNC(=O)C(C2CCN=C(N)N2)NC(=O)C(=CNC(N)=O)NC1=O` (stereo not drawn) (H-[Dap]S[Dap](ξβ3hOrn)[ΔAla(3-NHCONH2)][X10]; lactam 1-C; configuration not given here), the max response in the assay on CRL-7250 is -12.1%; with HEK293, -7.39%; with HaCat, -10.9%; in the assay on NIH3T3 it was -5.75%.
As for `C#CC(C)(CC)OC(=O)c1ccccc1C(=O)O` (configuration not stated), the max response in the assay on CRL-7250 was -9.5%; in the assay with HEK293, 4.2%; with HaCat, -2.23%. In addition, the call with NIH3T3 was inactive.
With `CCCCOCCOC(=O)c1cccnc1`, the compound was called inactive with CRL-7250 and in the assay on HEK293. Also, the max response in the assay on HaCat is -21.3%; in the assay on NIH3T3, -2.28%.
Regarding `CCc1cccc2c(CCO)c[nH]c12`, the max response with CRL-7250 was -8.62%; in the assay on HEK293, -6.21%; with HaCat it was 2.18%; in the assay on NIH3T3, 1.36%.
For `Clc1ccc2c(c1)Nc1ccccc1S2`, the figures for the max response in the assay on CRL-7250, in the assay on HEK293 and with HaCat were -4.08%, -6.16% and -13.4%, respectively. In the assay with NIH3T3, the compound was called inactive.
Consider `CC(C)C(=O)OCc1cccc(OC(=O)[C@@H]2N3C(=O)[C@@H](NC(=O)Cc4ccccc4)[C@H]3SC2(C)C)c1`, for which the compound was classed as inactive in the assay with CRL-7250 and in the assay on HEK293. Further, the max response is -11.1% in the assay on HaCat and 4.46% in the assay with NIH3T3.

Values taken from PubChem BioAssay (NCATS).
